# High-throughput results (PubChem)
# IL-1B inflam inh: inflammasome signaling inhibition, IL-1 beta readout; THP-1 LPS/ATP IL-1B secretion, AlphaLISA, 16 h; hits give low values; activity change, % at 57.5 µM; actives 4.7% (n = 360,000); AID 743279; in the data active = activity change below about -50%; inconclusive = mostly about -30% to -49%
#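 THP-1 cells pretreated 1 hr with compounds (up to 57.5 uM final), then stimulated with LPS (250 ng/mL final) plus ATP (1.25 mM final); secreted IL-1B measured by AlphaLISA after 16 hr, decreased signal indicating inhibition.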
# HT1080 IDH1KD tx: kills HT-1080 cells with IDH1 knockdown. Potency, µM (doses to about 46.1 µM), without a hit: top-dose activity, negative = toxicity, most hits filed as cytotoxic. actives 2% (n = 360,000). HT-1080 IDH1 knockdown viability, ATP luminescence, 48 h;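 note: potency is the fitted concentration of half-maximal effect; 0% = DMSO wells and -100% = cell-free medium wells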
#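 Knockdown cells (IDH1KD HT-1080) received compounds 2 h after plating at 750 cells/well and were kept 48 h at 37 °C in 5% FBS RPMI. A CellTiter-Glo luminescence read gave % activity for curve fitting.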
# uPA surface inh: blocks generation of uPA at the cell surface. Potency, µM (highest dose often 38.3 µM), without a hit: top-dose activity change, negative = inhibition, usual class: inhibitors. cell surface uPA generation assay, qHTS. AID 540303. actives 0.31% (n = 330,000); active = well fitted inhibition curve with a large enough effect; inconclusive = small, poorly fitted or top-dose-only effect; inactive = no such curve, though single readings can be large or run the other way; tested in mouse RAW 264.7 cells; note: potency is the fitted concentration of half-maximal effect; nearly all actives have a fitted effect of over 55% in size
# TDP1 cell noCPT: qHTS for Inhibitors of human tyrosyl-DNA phosphodiesterase 1 (TDP1): qHTS in cells in absence of CPT; Potency, µM (series often up to 46.2 µM), without a hit: at the top dose activity change, negative = growth inhibition, usual class: inhibitors; DT40 Tdp1-/- hTDP1 cells, no CPT, ATP luminescence, 48 h; actives 15% (n = 420,000); AID 686978, 2013; note: potency is the fitted concentration of half-maximal effect; nearly all actives have a fitted effect of over 55% in size
#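 Chicken DT40 Tdp1-/- cells complemented with human TDP1, screened without camptothecin (DMSO vehicle only), 400 cells/well. Compounds pin-transferred, cells incubated at 37 °C for at least 48 hr. Growth read as ATP-dependent luminescence (CellTiter-Glo, 30 min at RT).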
# TDP1 cell CPT: DT40-hTDP1 cell growth loss with CPT; AID 686979; actives 12% (n = 420,000); chicken DT40 Tdp1-/-;hTDP1 cells + 20 nM CPT, ATP luminescence, 48 h; Potency, µM (top dose mostly 46.2 µM), inactives show at the highest dose activity change, negative = growth inhibition, usual class: inhibitors; note: potency is the fitted concentration of half-maximal effect; nearly all actives have a fitted effect of over 55% in size
#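 Chicken DT40 Tdp1-/- cells complemented with human TDP1, 400 cells/well, exposed to compounds plus 20 nM camptothecin for at least 48 h at 37 C; viability read as ATP content by CellTiter-Glo luminescence.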
# HT1080-NT tox: kills 2HG-producing HT-1080-NT fibrosarcoma cells; HT-1080-NT fibrosarcoma viability, CellTiter-Glo ATP luminescence, 48 h; Potency, µM (series often up to 46.1 µM), for inactives: at the highest dose activity, negative = less viability, actives largely listed as cytotoxic; actives 1.6% (n = 360,000);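 note: NT is the 2HG producing partner of a matched IDH1 knockdown line; potency is the fitted concentration of half-maximal effect; 0% = DMSO-treated cells and -100% = media-only wells without cells; nearly all actives have a fitted effect of over 55% in size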
#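 Read-out is CellTiter-Glo luminescence after 10 minutes at room temperature, following 48 hours' compound treatment of HT-1080-NT cells (750 cells/well, RPMI, 5% FBS, 37 degrees C).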
# * hit, by the source's call; ? = inconclusive; / = no result given. Sampled rows, rich in hits. Any-hit rate of the full collection: about 19%. Unless noted, calls come from the whole dose curve; as a rule, active = well fitted curve in the direction sought with a large enough effect; inconclusive = small, poorly fitted or top-dose-only effect, or another doubt; inactive = no such curve, though single readings can be large; an effect the other way counts as inactive or inconclusive. Unless noted, % is set by controls: 0 for no effect and ±100 for the full control effect.
SMILES,IL-1B inflam inh,HT1080 IDH1KD tx,uPA surface inh,TDP1 cell noCPT,TDP1 cell CPT,HT1080-NT tox
C=C1[C@@H](O)[C@@H]2O[C@]3(CC[C@H](/C=C/[C@@H](C)[C@@H]4CC(C)=CC5(O[C@H](C[C@@](C)(O)C(=O)OC)CC[C@H]5O)O4)O3)CC[C@H]2O[C@@H]1[C@@H](O)C[C@H](C)[C@H]1OC2(CCCCO2)CC[C@H]1C (some centres not stated),-2,1.2µM*,?,0.92µM*,0.58µM*,0.65µM*
O=C1c2cccc3cc([N+](=O)[O-])cc(c23)C(=O)N1/N=C/c1ccc(O)cc1O,-96*,-28%,-2%,16µM*,?,?
CC(C)CC(C(=O)NC1CCCC1)N(Cc1ccc2c(c1)OCO2)C(=O)c1snc(C(N)=O)c1N (configuration not stated),16,1%,1%,-9%,13%,-1%
CCN(CC)C(=O)C1=C(C)N(Cc2ccc(C(C)(C)C)cc2)C(=O)C(CC(=O)NCCCCc2ccccc2)C1 (configuration not stated),?,?,/,?,-103%,?
COc1cc2cc3c4c(cc(OC)c(OC)c4c2cc1OC)CCN3C,/,/,/,12µM*,11µM*,/
O=C(OCc1ccccc1)N1CCC2CC1c1cc(N3CCN(S(=O)(=O)c4cccc5ccccc45)CC3)ccc12 (configuration not stated),45,16%,/,?,-22%,19%
O=C(O)c1ccc(S(=O)(=O)NC2CCCc3ccccc32)cc1 (configuration not stated),5,13%,-3%,-8%,-16%,10%
O=C1c2ccccc2S(=O)N1c1cccc(F)c1 (configuration not stated),-27,3%,/,-28%,-20%,21%
CC1(Cc2ccc(F)c(Cl)c2)C(=O)Nc2c(Cl)cccc21 (configuration not stated),25,?,/,16µM*,?,-20%
S=C(NC1CCCC1)N1CCN(c2ccccn2)CC1,0,26%,2%,?,2%,10%
O=C(CCOc1ccccc1)Nc1ccnn1C1CCN(CCc2ccccc2)CC1,-52*,-2%,-2%,-26%,?,-6%
COc1cccc(-c2nccc(NCCc3c[nH]c4ccc(OC)cc34)n2)c1,/,/,/,?,13µM*,/
COc1ccc2c(c1)CCc1c-2nc2ccccc2c1N1CCOCC1,?,?,-5%,2.1µM*,1.6µM*,?
CSc1cccc(Nc2cc(C(=O)NCCCN(Cc3ccccc3)C(C)C)c3ccccc3n2)c1,/,/,/,4.6µM*,5.8µM*,/
c1ccc2c(c1)OCC(CN1CCCCC1)O2 (configuration not stated),/,/,/,-5%,8%,/
CCOC(=O)c1sc(N2C(=O)C(O)=C(C(=O)c3ccc(C)o3)C2c2cccc([N+](=O)[O-])c2)nc1C (configuration not stated),37,-9%,-15%,?,-9%,-10%
Cc1cccc2cc(CN(Cc3ccccc3)Cc3nnnn3Cc3ccccc3)c(=O)[nH]c12,/,/,/,13µM*,?,/
Cc1ccc(CNC(=O)C2CCCN(S(=O)(=O)c3ccc4c(c3)oc(=O)n4C)C2)cc1 (configuration not stated),/,/,/,?,-10%,/
COc1cc(/C=C(\NC(=O)c2cc(OC)c(OC)c(OC)c2)C(=O)NC(C(=O)O)c2ccccc2)cc(OC)c1OC (configuration not stated),13,1%,8%,-12%,0%,12%
Cc1cccc(NC(=S)NNC(=O)COc2ccc(Cl)cc2Cl)c1,24,-2%,3%,-14%,7%,-1%
CCOC(=O)CNc1nc(Cl)nc(Nc2ccc(C)cc2)n1,-11,4%,1%,?,2%,-7%
COc1ccc(C(=O)Cn2nnc(-c3ccccc3NC(=O)C3CC3)n2)cc1,-1,-4%,5%,16µM*,18µM*,-1%
Cc1ccc(-n2nnc3c(sc4nc(C)c(C)cc43)c2=O)cc1Cl,/,/,/,-2%,-10%,/
O=C(c1ccc2c(c1)N(Cc1ccccc1F)C(=O)c1ccccc1S2=O)N1CCOCC1 (configuration not stated),/,/,/,-3%,-8%,/
O=c1[nH]c(/C=C/c2cccc3ccccc23)nc2ccccc12,23,3%,-1%,?,?,8%
CN(C)S(=O)(=O)N1CCC(Oc2ccc(C(=O)NC3CCCCC3)cc2)CC1,25,13%,/,?,-32%,3%
COc1ccc(-c2nc3n(n2)C(c2cccnc2)C(C(N)=O)=C(C)N3)cc1 (configuration not stated),0,5%,1%,-18%,3%,6%
